# Source: paper PMC7826789 (International Journal of Molecular Sciences, 2021)
structure (smiles),measurement,setting,value
COc1cc(Nc2cnc(C#N)c(O[C@H](C)CN(C)C)n2)ncc1-c1cnn(C)c1 [CCT244747],Kinases covered,PRKAA1,PRKAA1
same,Kinases covered,RPS6KA1,RPS6KA1
NCC1CCC(CNc2nc(NCc3ccccc3OC(F)(F)F)ncc2[N+](=O)[O-])CC1 (centres unmarked) [BIRZ0518XX],Kinases covered,PRKCD,PRKCD
same,Kinases covered,PRKCE,PRKCE
same,Kinases covered,PRKCQ,PRKCQ
CCn1c(-c2nonc2N)nc2c(C#CC(C)(C)O)nc(OCCNC)cc21.Cl [GSK949675],Kinases covered,PRKCH,PRKCH
Cc1cccc(-c2nc(Nc3ccncc3)c3ccccc3n2)n1 [GW855857],Kinases covered,PRKD2,PRKD2
same,Kinases covered,PRKD3,PRKD3
COc1ccc2nc(-c3cccc(C)n3)nc(Nc3ccncc3)c2c1 [GSK204919],Kinases covered,PRKD2,PRKD2
CNc1nc(-c2ccc3c(N)n[nH]c3c2)cc(N2C[C@@H](C(=O)Nc3ccccc3)CC[C@H]2C)n1 [GSK2298859],Kinases covered,PRKX,PRKX
COc1cc(N2CCN(C(C)C)CC2)ccc1Nc1nc(Nc2ccc(F)cc2C(=O)NC[C@@H](O)CO)c2cc[nH]c2n1 [GSK1392956A],Kinases covered,PTK2B,PTK2B
COc1cc(N2CCN(C)CC2)ccc1Nc1ncc2c(n1)N(C)c1ccccc1C(=O)N2 [XMD8-87],Kinases covered,PTK6,PTK6
CCCc1cc(N2CCCN(C)CC2)nc2sc3c(N)ncnc3c12 [BI00604564],Kinases covered,RIOK2,RIOK2
Cc1cc(NC(=O)c2cccc(NC(=O)/C=C/CN(C)C)c2)ccc1Nc1nccc(-c2cccnc2)n1 [JNK-IN-7],Kinases covered,RIOK2,RIOK2
CC1=C(C(=O)Nc2ccc3[nH]ncc3c2)C(c2ccc(Cl)c(Cl)c2)CC(=O)N1 (centres unmarked) [GSK299115A],Kinases covered,ROCK1,ROCK1
CCn1c(-c2nonc2N)nc2cncc(C(=O)N3CC[C@H](N)C3)c21.Cl [SB-772077-B],Kinases covered,ROCK2,ROCK2
CCn1c(-c2nonc2N)nc2cncc(CNC3CCNCC3)c21 [SB-747651A],Kinases covered,ROCK2,ROCK2
